In PubChem BioAssay AID1159580 (chemical genetic matrix, 2015):
Out of some 5,500 compounds screened, about 2,000 (36%) were called active. Inconclusive results (about 18%) are left out. Rule as the data show it: active = normalized growth mostly below about 0.91 (no sharp cut-off); inconclusive = no clear call, values can overlap the other calls; inactive = mostly above about 0.92. The list shows a part of the results.

Test: chemical genetic growth profiling, strain panel (AID 1159580);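 also: tested at 20 µM; growth read once vehicle control cultures reached saturation at 30 °C; 1 = growth at the plate median or of vehicle wells; lower values mean less growth of the strain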
Details: S. cerevisiae deletion strains, growth OD

Measured: normalized growth

Clc1ccc2c(c1)c1ccccc1n2CN1CCOCC1
inactive: locus YAR019C, strain CDC15, stronger effect = lower value 0.935 | locus YBL105C, strain PKC1, stronger effect = lower value 0.941 | locus YBR135W, strain CKS1, stronger effect = lower value 0.925 | locus YBR136W, strain MEC1, stronger effect = lower value 0.957 | locus YBR160W, strain CDC28, stronger effect = lower value 0.945 | locus YDL017W, strain CDC7, stronger effect = lower value 0.938 | locus YDL028C, strain MPS1, stronger effect = lower value 0.95 | locus YDL101C, strain DUN1, stronger effect = lower value 0.975 | locus YDL108W, strain KIN28, stronger effect = lower value 0.949 | locus YDL132W, strain cdc53, stronger effect = lower value 0.918 | locus YDL214C, strain PRR2, stronger effect = lower value 0.753 | locus YDR052C, strain DBF4, stronger effect = lower value 0.951 | locus YDR054C, strain cdc34, stronger effect = lower value 0.926 | locus YDR226W, strain ADK1, stronger effect = lower value 0.933 | locus YFL009W, strain cdc4, stronger effect = lower value 0.934 | locus YFL029C, strain CAK1, stronger effect = lower value 0.917 | locus YFR003C, strain YPI1, stronger effect = lower value 0.945 | locus YFR019W, strain FAB1, stronger effect = lower value 0.894 | locus YFR028C, strain CDC14, stronger effect = lower value 0.952 | locus YGR052W, strain FMP48, stronger effect = lower value 0.603 | locus YHR079C, strain IRE1, stronger effect = lower value 0.79 | locus YHR082C, strain KSP1, stronger effect = lower value 0.764 | locus YHR205W, strain SCH9, stronger effect = lower value 0.714 | locus YIL147C, strain SLN1, stronger effect = lower value 0.944 | locus YJL095W, strain BCK1, stronger effect = lower value 0.724 | locus YJL128C, strain PBS2, stronger effect = lower value 0.921 | locus YJL157C, strain FAR1, stronger effect = lower value 0.722 | locus YJR016C, strain ILV3, stronger effect = lower value 0.943 | locus YJR066W, strain TOR1 (second series), stronger effect = lower value 0.738 | locus YJR066W, strain TOR1, stronger effect = lower value 0.619 | locus YKL101W, strain HSL1, stronger effect = lower value 0.728 | locus YKL193C, strain SDS22, stronger effect = lower value 0.916 | locus YLR133W, strain CKI1, stronger effect = lower value 0.776 | locus YML070W, strain DAK1, stronger effect = lower value 0.748 | locus YMR001C, strain CDC5, stronger effect = lower value 0.92 | locus YMR205C, strain PFK2 (second series), stronger effect = lower value 0.757 | locus YMR277W, strain FCP1, stronger effect = lower value 0.929 | locus YNL006W, strain LST8, stronger effect = lower value 0.934 | locus YNL020C, strain ARK1, stronger effect = lower value 0.771 | locus YNL161W, strain CBK1, stronger effect = lower value 0.928 | locus YNL183C, strain NPR1, stronger effect = lower value 0.658 | locus YNL207W, strain RIO2, stronger effect = lower value 0.914 | locus YNL222W, strain SSU72, stronger effect = lower value 0.927 | locus YOL078W, strain AVO1, stronger effect = lower value 0.93 | locus YOL136C, strain PFK27, stronger effect = lower value 0.72 | locus YOR231W, strain MKK1, stronger effect = lower value 0.834 | locus YOR329C, strain SCD5, stronger effect = lower value 0.934 | locus YPL153C, strain RAD53, stronger effect = lower value 0.786 | locus YPL209C, strain IPL1, stronger effect = lower value 0.939 | locus YPR025C, strain CCL1, stronger effect = lower value 0.934 | locus YPR106W, strain ISR1, stronger effect = lower value 0.94 | locus YPR111W, strain DBF20, stronger effect = lower value 0.939 | strain NNK1, stronger effect = lower value 0.949 | strain TSCII, stronger effect = lower value 0.912
active: locus YDR477W, strain SNF1, stronger effect = lower value 0.541 | locus YER123W, strain YCK3, stronger effect = lower value 0.588 | locus YER133W, strain GLC7, stronger effect = lower value 0.641 | locus YGR040W, strain KSS1, stronger effect = lower value 0.592 | locus YGR092W, strain DBF2, stronger effect = lower value 0.208 | locus YHR030C, strain SLT2, stronger effect = lower value 0.679 | locus YKL048C, strain ELM1, stronger effect = lower value 0.696 | locus YKL067W, strain YNK1, stronger effect = lower value 0.709 | locus YKL203C, strain TOR2, stronger effect = lower value 0.598 | locus YLR113W, strain HOG1, stronger effect = lower value 0.755 | locus YLR403W, strain SFP1, stronger effect = lower value 0.612 | locus YNL307C, strain MCK1 (second series), stronger effect = lower value 0.602 | locus YOR061W, strain CKA2, stronger effect = lower value 0.558 | locus YOR119C, strain RIO1, stronger effect = lower value 0.501 | locus YPL031C, strain PHO85, stronger effect = lower value 0.545 | locus YPL204W, strain HRR25, stronger effect = lower value 0.641 | locus YPL256C, strain CLN2, stronger effect = lower value 0.823

COc1ccc2c(c1)c(CC(=O)N1CCOCC1)c(C)n2C(=O)c1ccc(Cl)cc1
inactive: locus YAL040C, strain CLN3, stronger effect = lower value 0.996 | locus YCL061C, strain MRC1 (second series), stronger effect = lower value 1.01 | locus YDR363W, strain ESC2, stronger effect = lower value 1.03 | locus YER002W, strain NOP16, stronger effect = lower value 0.998 | locus YGR078C, strain PAC10, stronger effect = lower value 1.01 | locus YGR229C, strain SMI1, stronger effect = lower value 1 | locus YMR263W, strain SAP30, stronger effect = lower value 1.01 | locus YNL175C, strain NOP13, stronger effect = lower value 1.01 | locus YNL197C, strain WHI3, stronger effect = lower value 1.01 | locus YNL224C, strain SQS1, stronger effect = lower value 0.993 | locus YNL322C, strain KRE1, stronger effect = lower value 1.01 | locus YOR083W, strain WHI5 (second series), stronger effect = lower value 0.999 | locus YPL241C, strain CIN2, stronger effect = lower value 1.01
